Bioassay records deposited in PubChem BioAssay by National Center for Advancing Translational Sciences (NCATS).
A selection: hits, their analogues and other compounds. The true share with any hit is near 3.2%.
Nrf2 ARE act = qHTS of Nrf2 Activators; Potency, µM (top dose mostly 46.1 µM), for inactives: at the top dose activation, actives largely listed as activators; 410,000 compounds, 0.31% hits; AREc32 ARE-luciferase reporter (MCF7-derived line), luminescence, 24 h; note: potency is the fitted concentration of half-maximal effect; % of control where 0% means no effect; nearly all actives have a fitted effect of over 65% in size
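AREc32_Fluc, 1000 cells/well, OPTI-MEM + 5% FBS, o/n 37 deg C 5% CO2; 23 nL cpd by pin tool, 24 hr; Steady-Glo 30 min RT, luminescence.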
A549 tox-1 = Nrf2 qHTS screen for inhibitors: counterscreen for cytotoxicity | A549 ARE-Fluc cells, CellTiter-Fluor viability, 18-24 h | 390,000 compounds, 0.16% hits | Potency, µM (highest dose often 46 µM), for the others: at the top dose activity change, negative = cytotoxicity, most hits filed as inhibitors; note: potency is the fitted concentration of half-maximal effect; % is set by controls: 0 for no effect and ±100 for the full control effect
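A549 ARE_Fluc cells in 5% FBS OPTI-MEM were exposed to compounds in concentration-response for 18-24 h at 37 deg C. Viability was read by CellTiter-Fluor fluorescence (Ex 405/Em 525) after 30 min, before the luciferase read.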
Nrf2 inh = Nrf2 qHTS screen for inhibitors | A549 ARE-Fluc reporter, luciferase luminescence, 18-24 h | Potency, µM (titrated, usually from 46 µM), for the others: at the highest dose activity change, negative = inhibition, usual class: inhibitors | 360,000 compounds, 2.1% hits | AID 504444, 2011; note: potency is the fitted concentration of half-maximal effect; % is set by controls: 0 for no effect and ±100 for the full control effect; nearly all actives have a fitted effect of over 60% in size
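Quantitative HTS in A549 cells stably bearing an antioxidant response element-firefly luciferase construct. Inhibition of Nrf2-driven transcription was scored by luminescence after 18-24 h of compound exposure at 37 °C.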
IL-2 act = qHTS of IL-2 Activators; AID 652025, 2013; activation, % (series mostly up to about 46 µM); 360,000 compounds, 0.065% hits; IL-2 activation reporter assay, cell-based qHTS; stimulated with anti-CD3/CD4/CD28 beads; in transgenic mouse T cells; in the data active = activation above about 50%; inconclusive = mostly about 30% to 49%; note: 0% is about no effect
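Unstimulated transgenic mouse T cells; 60-min compound exposure; bead-based TCR/CD4/CD28 stimulation; 18 h culture, 37 degrees C; dual fluorescence (EGFP, DsRed) plate cytometry.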
BRCA1 expr up = qHTS Assay to Identify Small Molecule Activators of BRCA1 Expression; Potency, µM (doses to about 46.1 µM), without a hit: at the top dose activation, most hits filed as activators; MCF7-BRCA1-FFLuc reporter, luminescence, 48 h; response scale: scaled: vehicle 0%, 10 µM genistein 100%; 380,000 compounds, 1.1% hits; note: potency is the fitted concentration of half-maximal effect; nearly all actives have a fitted effect of over 80% in size
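Luminescence from a BRCA1-driven firefly luciferase in MCF7 cells was read after 48 h compound exposure at 37 C. Data normalized against DMSO and a 10microM genistein activation control, then curve-fitted across the titration.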
p53 reactivation = qHTS assay for re-activators of p53 using a Luc reporter. Potency, µM (titrated, usually from 92.2 µM), inactives show top-dose activity change, positive = activation, usual class: activators. 320,000 compounds, 0.063% hits. H1299 p53-A138V BP100-luciferase reporter, luminescence, 24 h; note: potency is the fitted concentration of half-maximal effect; % of control where 0% means no effect; nearly all actives have a fitted effect of over 45% in size
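p53-null H1299 cells stably carrying temperature-sensitive p53-A138V and a BP100-luciferase reporter were pinned with compounds (4-point, 1:5 series) and held 24 hrs at 37 deg C. Luminescence was read 10 min after detection reagent.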
FLuc enzyme inh = Nrf2 qHTS screen for inhibitors: Purified Fluc Biochemical Counterscreen for Hit Validation | shares compounds with Nrf2 inh | 1,400 compounds, 4% hits | Potency, µM (top dose mostly 57.5 µM), inactives show at the top dose activity change, negative = inhibition, most hits filed as inhibitors | purified firefly luciferase, luminescence inhibition | AID 720522, 2013; note: potency is the fitted concentration of half-maximal effect; % is set by controls: 0 for no effect and ±100 for the full control effect; nearly all actives have a fitted effect of over 65% in size
Target sequence (P08659 whole entry, looked up): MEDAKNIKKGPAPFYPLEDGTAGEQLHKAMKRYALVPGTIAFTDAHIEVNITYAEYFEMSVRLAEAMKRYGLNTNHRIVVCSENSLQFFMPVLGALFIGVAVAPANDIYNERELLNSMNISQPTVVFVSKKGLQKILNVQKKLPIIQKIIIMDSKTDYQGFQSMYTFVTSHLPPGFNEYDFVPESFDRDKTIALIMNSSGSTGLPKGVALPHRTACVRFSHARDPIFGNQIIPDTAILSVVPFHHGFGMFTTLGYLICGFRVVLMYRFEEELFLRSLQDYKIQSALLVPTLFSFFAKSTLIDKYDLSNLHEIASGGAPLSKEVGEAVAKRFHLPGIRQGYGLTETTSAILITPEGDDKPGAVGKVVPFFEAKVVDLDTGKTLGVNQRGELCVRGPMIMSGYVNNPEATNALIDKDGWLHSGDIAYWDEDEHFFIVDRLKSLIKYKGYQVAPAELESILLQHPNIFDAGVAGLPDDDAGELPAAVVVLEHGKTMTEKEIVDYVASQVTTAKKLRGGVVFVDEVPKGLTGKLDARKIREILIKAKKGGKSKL
A549 tox-2 = Nrf2 qHTS screen for inhibitors: A549 ARE-Fluc Cytotoxicity Counterscreen for Hit Validation; 1,400 compounds, 2% hits; Potency, µM (doses to about 46.1 µM), without a hit: at the top dose activity change, negative = cytotoxicity, usual class: inhibitors; AID 720523, 2013; A549 ARE-Fluc cells, cytotoxicity counterscreen; shares compounds with Nrf2 inh;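 note: potency is the fitted concentration of half-maximal effect; cells exposed to compounds for 18 to 24 hours; % is set by controls: 0 for no effect and ±100 for the full control effect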
Nrf2 ARE inh = Nrf2 qHTS screen for inhibitors: Nrf2 A549 ARE-Fluc Confirmation Assay for Hit Validation; AID 720524, 2013; A549 ARE-firefly luciferase reporter, luminescence; Potency, µM (doses to about 46.1 µM), for the others: at the highest dose activity change, negative = inhibition, actives largely listed as inhibitors; shares compounds with Nrf2 inh; 1,400 compounds, 74% hits; note: potency is the fitted concentration of half-maximal effect; % is set by controls: 0 for no effect and ±100 for the full control effect; nearly all actives have a fitted effect of over 65% in size
An asterisk follows results filed as active; ? = inconclusive; nt = no result shown; [ ] = dose if it differs, or a comment. Unless noted, calls come from the whole dose curve; as a rule, active = well fitted curve in the direction sought with a large enough effect; inconclusive = small, poorly fitted or top-dose-only effect, or another doubt; inactive = no such curve, though single readings can be large; an effect the other way counts as inactive or inconclusive.

SMILES	Nrf2 ARE act	A549 tox-1	Nrf2 inh	IL-2 act	BRCA1 expr up	p53 reactivation	FLuc enzyme inh	A549 tox-2	Nrf2 ARE inh
CCN1/C(=C/c2ccc3ccccc3[n+]2CCCS(=O)(=O)[O-])C=Cc2cc(C)ccc21	-0.2%	?	-18.6%	-0.6	-0.5%	-3.1%	nt	nt	nt
COC(=O)c1c(C)oc2ccc(N(C(=O)c3ccncc3)S(=O)(=O)c3cc(C)c(C)cc3C)cc12	-0.9%	-14.6%	9.2µM*	nt	nt	nt	-10.5%	-20.9%	10.3µM*
CSc1ccccc1OCc1cc(C(=O)N(C)Cc2cnccn2)no1	0.5%	4.5%	5.4%	1.3	?	9.9%	nt	nt	nt
Cc1cc2c(cc1S(=O)(=O)N(CCO)Cc1ccccc1)OCC(=O)N2	0.3%	2.3%	nt	nt	nt	nt	nt	nt	nt
CC(C)n1cc(/C=C/c2cc[n+](C)cc2)c2ccccc21	0.1%[9.22 µM]	?	2.31µM*	294.7*	-41.0%	-1.1%	2.2%	?	6.51µM*
CCn1cc(/C=C/c2cc[n+](C)cc2)c2ccccc21	2.9%	-21.1%	1.84µM*	112.9*	-69.9%	-5.5%	-0.3%	?	1.84µM*
O=C(/C=C/c1ccc(S(=O)(=O)N2CCOCC2)cc1)N1CCN(c2ccccc2)CC1	-0.5%	1.1%	5.8µM*	-3.3	-27.2%	-0.2%	1.5%	-0.3%	?
CCOc1ccccc1NC(=O)CCc1c(C)nn(-c2ccc(N3CCOCC3)nn2)c1C	-0.3%	4.1%	1.3%	nt	0.0%	nt	nt	nt	nt
Nc1cc(S(=O)(=O)N2CCOCC2)ccc1Oc1cccc(Br)c1	2.9%	-18.5%	8.2µM*	1.9	-47.6%	-3.1%	0.3%	-1.2%	8.2µM*
O=C(c1cc(COc2ccc3ncccc3c2)on1)N1CCCC1	5.9%	3.4%	4.11µM*	-1.3	-32.2%	0.3%	?	-2.7%	?
COC(=O)c1c(C)oc2ccc(N(C(=O)c3ccncc3)S(=O)(=O)c3c(C)cc(C)cc3C)cc12	0.2%	-2.9%	4.11µM*	nt	nt	nt	1.5%	-8.0%	5.8µM*
COc1ccc(-c2csc(NC(=O)c3ccc(S(=O)(=O)N4CCc5ccccc5C4)cc3)n2)cc1	0.9%	-10.8%	5.17µM*	-1.9	-43.3%	-2.0%	3.6%	-0.3%	-27.0%
COc1ccc(-c2c[n+]3c(n2-c2ccccc2)SCC3)cc1	-0.6%	-14.8%	2.06µM*	-0.5	-38.6%	-1.1%	1.3%	-9.8%	7.31µM*
Cc1ccc(NC(=O)c2cnccn2)cc1	-0.1%	-1.1%	?	0.4	107.1%	23.3%	nt	nt	nt
Cc1cccc(N=C2NC(=O)/C(=C/C=C/c3ccco3)S2)c1	?	-17.1%	-2.9%	0.1	-51.2%	0.4%	nt	nt	nt
CCc1ccc(S(=O)(=O)N(C(=O)Oc2ccccc2)c2ccc3oc(C)c(C(=O)OC)c3c2)cc1	-1.2%	-10.3%	3.66µM*	nt	nt	nt	2.8%	-7.1%	6.51µM*
Cc1ccc2c(c1)C(c1ccc(F)cc1)N(C(=O)c1ccc(OC(C)C)cc1)CC(=O)N2 (centres undefined)	0.6%	-9.9%	7.2%[9.27 µM]	nt	nt	nt	nt	nt	nt
COc1cc(C=O)ccc1OCCOCCOc1ccccc1Cl	3.5%	17.8%	1.3%	2.0	14.6%	1.7%	nt	nt	nt
Cc1cc(C)c(C)c(S(=O)(=O)N2CCN(c3ncnc4ccccc34)CC2)c1C	3.5%	-19.6%	9.2µM*	-0.9	-40.1%	-5.2%	0.4%	-22.4%	9.2µM*
CC(=NNC(=O)c1ccncc1)c1ccc2ccccc2c1O	-1.5%	?	2.59µM*	-6.3	-92.6%	nt	-17.3%	-16.8%	4.11µM*
COc1cccc(-c2nn(C)c3sc(C(=O)N4CCN(c5cccc(C)c5)C(C)C4)cc23)c1 (centres undefined)	-0.8%	-8.3%	?	nt	nt	nt	nt	nt	nt
CC(=O)Nc1cccc(/C(C)=N/NC(=O)c2cccs2)c1	3.3%	-0.4%	?	2.0	?	17.5%	nt	nt	nt
COc1ccc(OCC(=O)Nc2ccc(-c3nc4cc(C)cc(C)c4o3)cc2)cc1	9.2%	1.0%	?	nt	nt	nt	nt	nt	nt
CCn1cc2nc(SCC(=O)Nc3ccc(C)cc3C)n(Cc3ccc(C)cc3)c(=O)c2n1	0.0%	?	?	nt	nt	nt	nt	nt	nt
C[C@]12C=CC(=O)C=C1CC[C@@H]1C2C(O)C[C@@]2(C)C1CC[C@]2(O)C(=O)COC(=O)CCC(=O)NC(CC(=O)O)C(=O)O (some centres undefined)	2.7%	0.0%	0.103µM*	-1.0	-6.2%	19.7%	4.3%	-11.1%	0.259µM*
SMILES	Nrf2 ARE act	A549 tox-1	Nrf2 inh	IL-2 act	BRCA1 expr up	p53 reactivation	FLuc enzyme inh	A549 tox-2	Nrf2 ARE inh
COc1ccc(-c2csc(NC(=O)CSCC(=O)Nc3cc(C)on3)n2)cc1OC	1.9%	-4.5%	?	-0.6	-5.9%	-11.9%	nt	nt	nt
CC(=O)C12OC(C)(C)OC1CC1C3CCC4=CC(=O)C=CC4(C)C3(F)C(O)CC12C (centres undefined)	2.5%	12.8%	0.0082µM*	-0.5	-24.2%	nt	0.2%	-11.8%	0.0065µM*
COc1ccc(CNC(=O)c2cc3c(C)nc4ccccc4c3o2)c(OC)c1	-0.1%	-21.6%	5.17µM*	0.2	-53.8%	0.3%	-2.2%	-5.1%	nt
CCN1CCN(C(c2ccccc2Cl)c2c(O)cc(C)n(Cc3ccco3)c2=O)CC1 (centres undefined)	-1.1%	2.6%	nt	nt	nt	nt	nt	nt	nt
Cc1cc(C)cc(-c2nc(-c3ccncc3)no2)c1	0.4%	0.9%	?	-2.4	?	?	nt	nt	nt
CSc1cc2c(s1)c1cnn(Cc3cccc(N)c3)c(=O)c1n2C	nt	-1.7%	-10.1%	nt	nt	nt	nt	nt	nt
CCN(CC)S(=O)(=O)c1cc(NC(=O)CNc2cccc(S(=O)(=O)N3CCOCC3)c2)ccc1C	-0.1%	-20.2%	0.581µM*	-1.0	-69.2%	-0.1%	0.4%	-16.3%	3.66µM*
O=C(Nc1ccc2c(c1)OCCO2)N1CCN(c2ccccc2)CC1	0.7%	1.3%	-17.4%	-0.4	8.2%[1.84 µM]	10.1%	nt	nt	nt
N#C/C(=C(\O)c1ccco1)c1ccccn1	24.0%	-13.5%	nt	0.2	?	?	nt	nt	nt
